87 molecules from PMC4336329 (PLoS ONE, 2015) can be followed below.

Out of some 310,000 compounds screened, about 14,000 (4.5%) showed an effect of 50% or more. Effects have a minus sign here. For the sample, strong results were picked, then their nearest neighbours and some compounds at random.
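Further: peak tail current of the secondary pulse compared with the same well before compound.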

The target of the test is human ether-à-go-go-related gene (hERG) potassium channel (human, UniProt Q12809). Description: primary screen, population patch clamp on CHO cells stably expressing hERG; higher = less effect of the substance.
Sequence of human ether-à-go-go-related gene (hERG) potassium channel (Q12809 whole entry, looked up): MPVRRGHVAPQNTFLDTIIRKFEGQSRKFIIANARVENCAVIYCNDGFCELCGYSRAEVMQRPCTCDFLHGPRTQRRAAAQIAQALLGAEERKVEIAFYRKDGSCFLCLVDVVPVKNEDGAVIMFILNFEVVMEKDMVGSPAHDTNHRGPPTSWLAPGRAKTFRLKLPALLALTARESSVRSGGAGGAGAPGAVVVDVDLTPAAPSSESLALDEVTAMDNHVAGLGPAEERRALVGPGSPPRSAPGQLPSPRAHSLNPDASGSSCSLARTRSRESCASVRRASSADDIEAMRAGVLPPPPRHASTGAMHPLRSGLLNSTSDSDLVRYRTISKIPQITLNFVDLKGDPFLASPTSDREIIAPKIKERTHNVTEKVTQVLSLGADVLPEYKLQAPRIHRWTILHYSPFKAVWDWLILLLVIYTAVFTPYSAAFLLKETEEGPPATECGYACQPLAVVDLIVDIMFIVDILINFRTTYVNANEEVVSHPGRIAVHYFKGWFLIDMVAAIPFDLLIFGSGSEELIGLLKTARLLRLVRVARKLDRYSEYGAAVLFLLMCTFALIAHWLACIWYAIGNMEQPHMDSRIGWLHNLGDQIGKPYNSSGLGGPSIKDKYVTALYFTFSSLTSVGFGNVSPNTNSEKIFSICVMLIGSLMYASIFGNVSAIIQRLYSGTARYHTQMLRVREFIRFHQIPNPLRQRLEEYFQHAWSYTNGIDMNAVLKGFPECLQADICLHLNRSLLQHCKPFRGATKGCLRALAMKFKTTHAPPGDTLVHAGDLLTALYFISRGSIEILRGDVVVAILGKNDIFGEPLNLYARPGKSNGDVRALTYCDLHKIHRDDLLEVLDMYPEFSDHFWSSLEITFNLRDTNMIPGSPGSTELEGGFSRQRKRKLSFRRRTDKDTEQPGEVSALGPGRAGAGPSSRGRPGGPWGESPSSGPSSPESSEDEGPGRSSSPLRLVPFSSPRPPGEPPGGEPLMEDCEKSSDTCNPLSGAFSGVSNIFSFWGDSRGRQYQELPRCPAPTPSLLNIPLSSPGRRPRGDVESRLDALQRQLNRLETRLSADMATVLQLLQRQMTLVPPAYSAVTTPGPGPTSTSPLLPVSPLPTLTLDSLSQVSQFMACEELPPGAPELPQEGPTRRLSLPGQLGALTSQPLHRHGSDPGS
Consider `O=C(COc1ccc(/C=N/NC(=O)c2ccccc2O)cc1)Nc1ccc([N+](=O)[O-])cc1`, for which the “hERG current change (%, negative = inhibition) at 10uM” value is given as 13.7%.
Take `Cc1cc2c(NC(=O)Nc3ccc(C(F)(F)F)cc3)cccc2nn1`: the “hERG current change (%, negative = inhibition) at 10uM” value came to -2.37%.
Take `CCc1noc(C)c1C(=O)N1CCN(S(=O)(=O)c2cccs2)CC1`: the “hERG current change (%, negative = inhibition) at 10uM” value is on record as -23.5%.
Turning to `CCCn1nnc(NC(=O)c2ccc(OC)cc2)n1`, the “hERG current change (%, negative = inhibition) at 10uM” value is listed as 2.42%.
Consider `CC(CCN1CCN=C1Nc1ccccc1)c1ccccc1` (stereo not drawn), for which the “hERG current change (%, negative = inhibition) at 10uM” value is recorded as -33.8%.
Turning to `CC1(C)C(=O)Nc2ccccc2N1C(=O)COC(=O)Cc1c(F)cccc1Cl`, the “hERG current change (%, negative = inhibition) at 10uM” value is -50.1%.
As to `O=C(O)c1cccc(CSc2nnc(-c3ccc(Cl)cc3)o2)c1`, the “hERG current change (%, negative = inhibition) at 10uM” value is 12.5%.
Regarding `Cc1ccc(OCC(O)CNCc2ccccc2)cc1C` (stereo not drawn), the “hERG current change (%, negative = inhibition) at 10uM” value came out at -33.5%.
For `Nc1nc(CN2CCN(c3ccccc3F)CC2)nc(Nc2ccc3c(c2)OCCO3)n1`, the “hERG current change (%, negative = inhibition) at 10uM” value is reported as -74.4%.
For the molecule `CC(=O)Oc1ccc2oc(=O)c3c(c2c1)CCCN3C(=O)CN1CCN(c2ncccn2)CC1`, the “hERG current change (%, negative = inhibition) at 10uM” value is listed as -7.91%.
For the molecule `CCN1CC2=C(OC(N)=C(C#N)C2c2ccccc2)/C(=C\c2ccccc2)C1` (stereo not drawn), the “hERG current change (%, negative = inhibition) at 10uM” value is -6.02%.
Turning to `O=C(CCN1C(=O)c2ccccc2S1(=O)=O)N1CCN(c2ccc(F)cc2)CC1`, the “hERG current change (%, negative = inhibition) at 10uM” value is listed as -61.9%.
On to `C=CCn1sc(N)c(C(=O)OCC)c1=S`, for which the “hERG current change (%, negative = inhibition) at 10uM” value is reported as 0.673%.
On to `CN(C)c1nccc(N(Cc2ccccc2)Cc2ccccc2)c1C#N`, for which the “hERG current change (%, negative = inhibition) at 10uM” value was -58.3%.
In the case of `Cc1onc(COc2ccccc2O)c1Br`, the “hERG current change (%, negative = inhibition) at 10uM” value was 11.2%.
Regarding `CC1=CC(=O)OC1Cc1ccncc1` (stereo not drawn), the “hERG current change (%, negative = inhibition) at 10uM” value turned out to be 11.3%.
As for `COc1ccc(Cn2c(=O)[nH]c3cc(C(=O)NC4CCN(Cc5ccccc5)CC4)ccc32)cc1`, the “hERG current change (%, negative = inhibition) at 10uM” value is reported as -3.88%.
For the molecule `CCOC(=O)C1=C(C)N=c2s/c(=C\c3ccc(OCC(=O)O)cc3)c(=O)n2C1c1ccccc1OC` (stereo not drawn), the “hERG current change (%, negative = inhibition) at 10uM” value was determined as 12.8%.
Regarding `CCN(CC)C(=O)COc1ccc(Br)cc1Cl`, the “hERG current change (%, negative = inhibition) at 10uM” value is recorded as -11.8%.
Turning to `CCCc1cc(=O)oc2cc(OCC(=O)NCCCn3ccnc3)ccc12`, the “hERG current change (%, negative = inhibition) at 10uM” value was -47.1%.
With `COc1ccc(N=N/C(C(C)=O)=C(/C)O)cc1` the figure was -24.5%.
With `CCN1CCN(S(=O)(=O)c2ccc(Oc3ccccc3OC)cc2)CC1`, the “hERG current change (%, negative = inhibition) at 10uM” value was -15%.
As to `COc1ccc(-c2oc3ncnc(NCCCN4CCOCC4)c3c2-c2ccc(OC)cc2)cc1`, the “hERG current change (%, negative = inhibition) at 10uM” value is 2.49%.
`Cc1c(OCc2ccc([N+](=O)[O-])cc2)ccc2c3c(c(=O)oc12)CCC3`: the “hERG current change (%, negative = inhibition) at 10uM” value was 0.652%.
Turning to `Cc1oc2cc3c(C(=O)N4CCCCC4)c(C)oc3cc2c1C(=O)N1CCCCC1`, the “hERG current change (%, negative = inhibition) at 10uM” value is 5.17%.
Turning to `COc1ccc(SC[C@H](CC(C)C)N2CCN(C)CCC2=O)cc1`, the “hERG current change (%, negative = inhibition) at 10uM” value was found to be -36.3%.
As for `O=C(NC1CCN(Cc2ccc(Cl)c(Cl)c2)CC1)c1ccccc1`, the “hERG current change (%, negative = inhibition) at 10uM” value is -18.3%.
Regarding `CC(=O)c1ccc(NC(=O)CSc2nnc(-c3ccoc3C)n2Cc2ccccc2)cc1`, the “hERG current change (%, negative = inhibition) at 10uM” value was -30.8%.
As for `COc1ccccc1N1CCN(CC(O)COc2ccc(S(=O)(=O)N3CCOCC3)cc2)CC1.Cl` (stereo not drawn), the “hERG current change (%, negative = inhibition) at 10uM” value is -4.3%.
Turning to `COc1ccc2ccccc2c1CNCCc1ccccc1.Cl`, the “hERG current change (%, negative = inhibition) at 10uM” value is given as -53.1%.
The figure for `CN(CCNC(=O)c1ccc(CS(=O)(=O)c2c(Cl)cccc2Cl)o1)CCc1ccccc1` is -70%.
With `COc1ccc2c(c1)CC/C(=C\C=C\c1ccccc1OC)C2=O` the figure was 8.8%; with `CN(C)CCN(Cc1ccccc1)c1ccnc(N(C)C)c1C#N`, -26.7%.
`C=CCC(=O)NC1CC(C)(C)Cc2c1cnn2-c1ccccc1C` (stereo not drawn): the “hERG current change (%, negative = inhibition) at 10uM” value is recorded as 4.35%.
With `Cc1c(C)n(C)c2ccc(C(=O)NCCCN3CCCCC3)cc12`, the “hERG current change (%, negative = inhibition) at 10uM” value came out at -17.2%.
`Cc1ccn2c(=O)nc(SCC(=O)c3ccc(Cl)cc3)nc2c1`: the “hERG current change (%, negative = inhibition) at 10uM” value is -31.2%.
For the molecule `CCC(=O)c1ccc(OCC(=O)Nc2ccccc2C(=O)NC2CC2)cc1`, the “hERG current change (%, negative = inhibition) at 10uM” value is -6.53%.
`N#CCCn1cc(/C=N/NC(N)=S)c(-c2ccccc2)n1`: the “hERG current change (%, negative = inhibition) at 10uM” value was -28%.
Consider `COCCn1c(SCC(=O)Nc2ccc(Cl)cn2)nnc1-c1ccncc1`, for which the “hERG current change (%, negative = inhibition) at 10uM” value is -54.2%.
As for `COC(=O)C1=C(c2ccccc2)C[C@@H]2CC[C@H]1N2C(=O)NCCCOC(C)C`, the “hERG current change (%, negative = inhibition) at 10uM” value is given as 0.331%.
The figure for `Cc1cc(Cn2nnnc2-c2ccncc2)cc(C)c1O` is 6.54%; for `COCCOC(=O)c1c(N)n(Cc2ccccc2)c2nc3ccccc3nc12` it is -36.5%.
For the molecule `CCOC(=O)c1cc(-c2ccncc2)nc2c1c(C)nn2C`, the “hERG current change (%, negative = inhibition) at 10uM” value turned out to be -14.8%.
With `O=C(c1ccncc1)N1CCN(S(=O)(=O)c2cccc(F)c2)CC1`, the “hERG current change (%, negative = inhibition) at 10uM” value was 7.6%.
For `COc1ccc2c(c1)CCc1c(C(=O)NCCCn3ccnc3)noc1-2`, the “hERG current change (%, negative = inhibition) at 10uM” value is listed as -50.2%.
With `O=C(COc1ccc([N+](=O)[O-])cc1)N(Cc1ccccc1)Cc1ccccc1`, the “hERG current change (%, negative = inhibition) at 10uM” value is on record as -41.5%.
For the molecule `O=C(Oc1c(CN2CCOCC2)cc(Cl)c2cccnc12)c1cccs1`, the “hERG current change (%, negative = inhibition) at 10uM” value was -21.9%.
With `CCOc1ccc(-n2c(CC)nc3ccccc3c2=O)cc1` the figure was 1.33%; with `CCC1CCCCN1C(=O)CSc1nc(N)c(NC(=O)c2ccc(OC)c(OC)c2)c(=O)[nH]1` (stereo not drawn), 4.63%.
On to `COc1ccc(-c2cn(CCC(=O)NCc3ccc(C)cc3)c(-c3ccncc3)n2)cc1`, for which the “hERG current change (%, negative = inhibition) at 10uM” value is listed as -21.3%.
The figure for `CC(C)CCN1CCN(Cc2cccs2)CC1CCO` (stereo not drawn) is -10.7%; for `COc1ccc(C(=O)Nc2ccnn2C2CCN(Cc3ccc4nonc4c3)CC2)cc1` it is -43.1%; for `Nc1nnc(/C=C/c2ccccc2Cl)s1` it is 12.1%.
In the case of `Cc1ccc(Cn2c(SCC(C)C)nc3c2c(=O)n(C)c(=O)n3C)cc1`, the “hERG current change (%, negative = inhibition) at 10uM” value is listed as 4.03%.
`COc1ccccc1C(=O)NC(CCSC)C(=O)NNC(=O)C(C)Oc1ccccc1F` (stereo not drawn): the “hERG current change (%, negative = inhibition) at 10uM” value was 0.592%.
In the case of `COc1c2c(cc3c1C(CC(O)Cc1ccccc1)N(C)CC3)OCO2` (stereo not drawn), the “hERG current change (%, negative = inhibition) at 10uM” value is on record as -61.3%.
Take `CCN(CC)CCNC(=O)c1ccc(Cl)c(S(=O)(=O)N2CCCCCC2)c1.Cl`: the “hERG current change (%, negative = inhibition) at 10uM” value was -67.4%.
With `NNC(=O)c1oc2nc(-c3cccs3)cc(-c3ccco3)c2c1N`, the “hERG current change (%, negative = inhibition) at 10uM” value was -69.8%.
Take `N#Cc1ccc(OCC(=O)Nc2ccncc2)cc1`: the “hERG current change (%, negative = inhibition) at 10uM” value was 18.1%.
For the molecule `Cc1cc(N2CCCCC2)nc2ccccc12`, the “hERG current change (%, negative = inhibition) at 10uM” value was -9.74%.
With `O=C(CSc1nnc(-c2cccnc2)n1-c1ccccc1)Nc1ccc2c(c1)OCO2` the figure was -6.74%; with `CC(C)C[C@@H](COc1ccccc1)N1CCN(CCc2ccccc2)CCC1=O`, -77.5%; with `Cc1nc([N+](=O)[O-])cn1CC(O)c1ccc(-c2ccccc2)cc1` (stereo not drawn), -44.3%.
With `NC(=O)COc1ccc(C(=O)NCC2(N3CCOCC3)CCCCC2)cc1` the figure was 6.98%; with `CCCCN(C)C(=O)c1ccc2c(c1)S(=O)(=O)c1ccccc1C2=O`, -24.4%; with `CC(=O)N1CCc2c(sc(NC(=O)CCS(=O)(=O)c3ccccc3)c2C(N)=O)C1`, 5.3%.
With `NC(=O)C1CCN(C(=O)COc2ccc3ccccc3c2)CC1`, the “hERG current change (%, negative = inhibition) at 10uM” value is listed as 18.2%.
With `CN(C)S(=O)(=O)c1cccc(NC(=O)COC(=O)CNC(=O)c2cccc([N+](=O)[O-])c2)c1` the figure was -39.6%; with `O=C(NN1C(=O)c2ccccc2NC1c1ccc([N+](=O)[O-])o1)c1ccc(Br)cc1` (stereo not drawn), -72.7%; with `Cc1cc(N2CCN(C)CC2)nc2ccc(NC(=O)c3ccc(Br)o3)cc12`, -77.4%.
`CC(C)CN1CCN(Cc2ccc(Oc3ncccn3)cc2)CC1CCO` (stereo not drawn): the “hERG current change (%, negative = inhibition) at 10uM” value came to -28.5%.
The figure for `Cc1ccccc1CNC(=O)Cn1cnc(S(=O)(=O)N2CCCC2)c1` is 6.06%; for `N#C/C(=C\c1ccccc1)C(=O)Nc1ccccn1` it is 12.7%.
For the molecule `COc1ccc([C@H]2CC(=O)C=C(c3cccc4c3Oc3ccccc3S4)C2)cc1`, the “hERG current change (%, negative = inhibition) at 10uM” value turned out to be -28.4%.
With `O=C(c1cc(-c2ccc(Br)cc2)on1)N1CCCC1` the figure was 10.3%; with `COc1ccc2occ(C(=O)c3ccc(N=C(C)N(C)C)cc3)c2c1`, -58.8%; with `Cc1ccc(Cn2c(Sc3nccc(C)n3)nc3c2c(=O)[nH]c(=O)n3C)cc1`, -8.13%.
In the case of `O=C(CN(Cc1ccccc1)C(=O)c1csnn1)NCCc1ccccc1`, the “hERG current change (%, negative = inhibition) at 10uM” value was determined as -18.9%.
With `Cn1c(=O)c2cc(S(=O)(=O)NC(C(=O)Nc3cccc(F)c3)c3ccccc3)ccc2n(C)c1=O` (stereo not drawn), the “hERG current change (%, negative = inhibition) at 10uM” value was determined as -7.01%.
As for `Cl.OC(COc1cccc(OCC(O)CN2CCOCC2)c1)CN1CCOCC1` (stereo not drawn), the “hERG current change (%, negative = inhibition) at 10uM” value is 7.41%.
With `Cc1cc(C)n(-c2ccc(Cl)c(C(=O)OCC(=O)N3CCCCC3C)n2)n1` (stereo not drawn), the “hERG current change (%, negative = inhibition) at 10uM” value was -4.12%.
As to `CCCCOc1ccc(C)cc1CN(CCO)CCO.Cl`, the “hERG current change (%, negative = inhibition) at 10uM” value was 1.6%.
Consider `C/C=C(/C)C(=O)O[C@@H]1c2c(ccc3ccc(=O)oc23)OC(C)(C)[C@@H]1OC(=O)/C(C)=C\C`, for which the “hERG current change (%, negative = inhibition) at 10uM” value is -8.07%.
With `CCN1CCN(CCNC(=O)c2ccc(CS(=O)(=O)c3c(Cl)cccc3Cl)o2)CC1`, the “hERG current change (%, negative = inhibition) at 10uM” value was found to be -8.19%.
Regarding `COc1ccc(-n2cnnc2SCC(=O)N2CCN(c3ccccc3)CC2)cc1`, the “hERG current change (%, negative = inhibition) at 10uM” value was -36.2%.
Consider `CCS(=O)(=O)N1CCC(C(=O)NCCCN2CCC(Cc3ccccc3)CC2)CC1`, for which the “hERG current change (%, negative = inhibition) at 10uM” value is listed as -65.5%.
Turning to `COc1cccc(N(CC(=O)NC2CCCCC2)C(=O)CCCC(=O)Nc2ccccn2)c1`, the “hERG current change (%, negative = inhibition) at 10uM” value is on record as 13.2%.
